Holding throughout (design): scale not given: direction of the effect not stated beside the values
Experiment [1] deals with Protein translocase subunit SecA (Escherichia coli (strain K12)) (UniProt P10408). In words: Assay to Identify E. coli SecA ATPase Inhibitors. It counts as functional. The conditions noted are these: 30 µM.
The target of experiment [2] is T1, Ubiquitin-activating enzyme e1, putative (Leishmania donovani (strain BPK282A1)) (UniProt E9BSI1).
T1 sequence (whole entry): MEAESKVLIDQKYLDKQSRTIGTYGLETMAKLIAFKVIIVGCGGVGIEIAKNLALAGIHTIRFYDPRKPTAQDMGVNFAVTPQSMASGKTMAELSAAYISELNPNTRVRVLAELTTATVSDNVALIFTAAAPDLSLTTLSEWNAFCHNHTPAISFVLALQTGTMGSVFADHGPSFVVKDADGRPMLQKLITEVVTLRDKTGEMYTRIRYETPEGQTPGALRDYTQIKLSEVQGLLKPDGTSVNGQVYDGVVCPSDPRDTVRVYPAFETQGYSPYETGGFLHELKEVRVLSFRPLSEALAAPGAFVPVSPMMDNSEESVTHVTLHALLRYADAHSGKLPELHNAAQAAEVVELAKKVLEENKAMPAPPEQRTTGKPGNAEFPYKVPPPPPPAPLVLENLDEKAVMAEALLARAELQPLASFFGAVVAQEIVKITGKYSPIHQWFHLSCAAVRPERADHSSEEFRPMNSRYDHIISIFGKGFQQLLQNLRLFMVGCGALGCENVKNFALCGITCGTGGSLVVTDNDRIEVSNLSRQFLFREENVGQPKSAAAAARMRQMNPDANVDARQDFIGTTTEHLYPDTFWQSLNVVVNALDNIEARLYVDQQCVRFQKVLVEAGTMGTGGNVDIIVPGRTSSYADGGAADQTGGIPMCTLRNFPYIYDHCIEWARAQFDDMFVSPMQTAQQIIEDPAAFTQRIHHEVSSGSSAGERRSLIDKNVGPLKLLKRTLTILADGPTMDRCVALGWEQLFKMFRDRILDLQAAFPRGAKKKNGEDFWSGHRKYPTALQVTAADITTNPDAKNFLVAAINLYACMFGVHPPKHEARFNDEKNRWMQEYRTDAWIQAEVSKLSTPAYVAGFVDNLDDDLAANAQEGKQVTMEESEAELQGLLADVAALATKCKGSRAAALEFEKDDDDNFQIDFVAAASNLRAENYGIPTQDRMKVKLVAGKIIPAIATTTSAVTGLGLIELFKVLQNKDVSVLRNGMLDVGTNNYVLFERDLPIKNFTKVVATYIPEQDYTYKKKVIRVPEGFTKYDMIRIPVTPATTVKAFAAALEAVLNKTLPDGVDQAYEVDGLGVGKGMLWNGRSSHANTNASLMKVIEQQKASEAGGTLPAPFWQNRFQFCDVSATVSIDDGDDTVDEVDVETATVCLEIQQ
In words: Leishmania donovani Ubiquitin Activating Enzyme (LdE1). It is filed as functional. Conditions: 30 µM.

In experiment [3] the target is T2, Aspartate--tRNA(Asp/Asn) ligase (Mycobacterium tuberculosis (strain ATCC 25618 / H37Rv)) (UniProt P9WFW3). Note: in the data most compounds retested in dose-response had high values.
T2 sequence (whole entry): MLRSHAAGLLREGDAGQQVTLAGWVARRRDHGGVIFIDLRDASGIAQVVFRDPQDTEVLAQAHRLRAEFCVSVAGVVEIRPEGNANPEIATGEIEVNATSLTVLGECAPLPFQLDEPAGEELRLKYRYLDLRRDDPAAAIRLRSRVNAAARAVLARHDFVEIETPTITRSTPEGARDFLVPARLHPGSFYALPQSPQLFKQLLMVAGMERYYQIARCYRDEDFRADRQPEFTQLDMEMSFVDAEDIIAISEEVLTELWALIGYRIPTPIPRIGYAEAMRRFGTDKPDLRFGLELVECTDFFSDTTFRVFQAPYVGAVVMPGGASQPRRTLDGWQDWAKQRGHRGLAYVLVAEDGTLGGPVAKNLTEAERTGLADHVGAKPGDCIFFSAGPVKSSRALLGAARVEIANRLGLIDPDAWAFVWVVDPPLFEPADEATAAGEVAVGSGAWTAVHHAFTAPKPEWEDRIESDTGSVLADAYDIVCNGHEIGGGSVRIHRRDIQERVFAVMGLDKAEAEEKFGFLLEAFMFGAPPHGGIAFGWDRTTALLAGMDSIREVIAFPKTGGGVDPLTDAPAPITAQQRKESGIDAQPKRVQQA
In words: Assay for Asp RNA synthetase-1 from Mycobacterium tuberculosis. It counts as functional. The conditions noted are these: 30 µM.

The target in experiment [4] is Sialic acid-binding Ig-like lectin 9 (Homo sapiens) (UniProt Q9Y336). In words: Hs-Siglec9 ALPHAscreen SOP 20170721. Conditions: 10 µM. A general note: Bead proximity is the source of the signal in Alpha formats.
A further experiment concerns Trypanosoma cruzi. Put plainly: Trypanosoma cruzi phosphomannomutase and mannose-1-phosphate guanylyltransferase assay. It is filed as functional. The conditions noted are these: 10 µM.
Experiment [5] concerns the target T3, Arginase-2, mitochondrial (Homo sapiens) (UniProt P78540).
T3 sequence (whole entry): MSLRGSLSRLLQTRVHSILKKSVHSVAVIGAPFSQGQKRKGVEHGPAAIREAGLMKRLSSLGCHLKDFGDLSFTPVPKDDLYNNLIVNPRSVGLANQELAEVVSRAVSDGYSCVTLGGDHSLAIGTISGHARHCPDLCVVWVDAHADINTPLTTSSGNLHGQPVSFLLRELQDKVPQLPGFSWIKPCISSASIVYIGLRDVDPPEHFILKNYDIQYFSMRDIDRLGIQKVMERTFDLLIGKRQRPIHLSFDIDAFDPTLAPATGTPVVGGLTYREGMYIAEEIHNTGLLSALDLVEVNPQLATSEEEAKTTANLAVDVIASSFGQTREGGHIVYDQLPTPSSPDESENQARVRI
Put plainly: in vitro enzyme assay to detect the production of urea directly proportional to the activity of Arginase II. Note: in the data most compounds retested in dose-response had high values. It is filed as functional. Conditions: 33.3 µM.

Experiment [6] concerns the target T4, Proteasome subunit beta (Trypanosoma cruzi) (UniProt O96673).
T4 sequence (whole entry): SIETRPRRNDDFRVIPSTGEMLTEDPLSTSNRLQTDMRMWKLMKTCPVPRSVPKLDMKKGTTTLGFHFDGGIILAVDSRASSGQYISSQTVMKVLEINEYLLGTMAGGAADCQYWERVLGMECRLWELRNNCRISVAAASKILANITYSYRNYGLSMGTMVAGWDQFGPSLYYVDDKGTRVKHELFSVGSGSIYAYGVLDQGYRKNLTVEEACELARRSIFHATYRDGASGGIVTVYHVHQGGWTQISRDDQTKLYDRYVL
Put plainly: Trypanosoma cruzi proteasome chymotrypsin-like activity (TcProtChymo) assay. Note: in the data most compounds retested in dose-response had high values. It is filed as functional. Conditions: 9.37 µM.

For a further experiment, the species on record is Homo sapiens. Put plainly: To identify inhibition of the IFN signalling (Jak-Stat) pathway via expression of an eGFP reporter gene under the control of an IFN-stimulated response element (ISRE) containing MxA promoter. It is filed as functional. The conditions noted are these: 30 µM. For orientation: In a reporter assay the amount or activity of a reporter protein is the signal.

Experiment [7] addresses Shiga toxin 2 (Escherichia coli O157:H7) (UniProt P09385+P09386). In words: E. coli 0.157:H7 Shiga Toxin SOP - stx2 screening assay. It counts as functional. Conditions: 30 µM.
In experiment [8] the target is T5, Tyrosyl-tRNA synthetase, putative (Trypanosoma cruzi (strain CL Brener)) (UniProt Q4DSP6).
T5 sequence (whole entry): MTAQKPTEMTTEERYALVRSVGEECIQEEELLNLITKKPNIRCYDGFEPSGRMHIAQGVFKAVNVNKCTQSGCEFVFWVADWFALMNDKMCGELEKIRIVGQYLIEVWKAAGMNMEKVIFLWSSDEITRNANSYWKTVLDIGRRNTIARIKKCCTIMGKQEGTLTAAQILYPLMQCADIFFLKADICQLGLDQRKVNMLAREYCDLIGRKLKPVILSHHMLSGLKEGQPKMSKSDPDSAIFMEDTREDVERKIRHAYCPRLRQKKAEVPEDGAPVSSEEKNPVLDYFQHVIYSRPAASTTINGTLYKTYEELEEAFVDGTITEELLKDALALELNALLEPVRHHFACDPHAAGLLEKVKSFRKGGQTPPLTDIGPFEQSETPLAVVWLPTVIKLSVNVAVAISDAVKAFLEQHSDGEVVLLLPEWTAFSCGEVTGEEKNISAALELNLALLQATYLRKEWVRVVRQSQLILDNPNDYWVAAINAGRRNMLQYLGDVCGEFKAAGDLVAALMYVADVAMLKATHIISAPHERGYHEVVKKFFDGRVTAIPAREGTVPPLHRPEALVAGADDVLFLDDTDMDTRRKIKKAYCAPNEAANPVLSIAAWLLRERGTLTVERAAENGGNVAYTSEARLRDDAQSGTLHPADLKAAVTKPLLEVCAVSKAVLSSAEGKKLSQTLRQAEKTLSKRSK
Put plainly: Trypanosoma cruzi tyrosyl tRNA synthetase (TcYRS) _High Tyrosine SOP. Note: in the data most compounds retested in dose-response had high values. It is filed as functional. The conditions noted are these: 30 µM.

Experiment [9] addresses T5, Tyrosyl-tRNA synthetase, putative (Trypanosoma cruzi (strain CL Brener)). Put plainly: Trypanosoma cruzi tyrosyl tRNA synthetase (TcYRS) SOP. It is filed as functional. Conditions: 30 µM.
Experiment [10] has as its target Chromo domain-containing protein 1 (Saccharomyces cerevisiae (strain ATCC 204508 / S288c) (Baker's yeast)) (UniProt P32657). In words: ScCHD-1 Enzyme Inhibition Assay. Note: in the data most compounds retested in dose-response had high values. It is filed as functional. The conditions noted are these: 30 µM.

For part of these data: Entries with a potency or affinity are not part of this list.

Sialic acid-binding Ig-like lectin 9 (Homo sapiens), sequence (Q9Y336 whole entry): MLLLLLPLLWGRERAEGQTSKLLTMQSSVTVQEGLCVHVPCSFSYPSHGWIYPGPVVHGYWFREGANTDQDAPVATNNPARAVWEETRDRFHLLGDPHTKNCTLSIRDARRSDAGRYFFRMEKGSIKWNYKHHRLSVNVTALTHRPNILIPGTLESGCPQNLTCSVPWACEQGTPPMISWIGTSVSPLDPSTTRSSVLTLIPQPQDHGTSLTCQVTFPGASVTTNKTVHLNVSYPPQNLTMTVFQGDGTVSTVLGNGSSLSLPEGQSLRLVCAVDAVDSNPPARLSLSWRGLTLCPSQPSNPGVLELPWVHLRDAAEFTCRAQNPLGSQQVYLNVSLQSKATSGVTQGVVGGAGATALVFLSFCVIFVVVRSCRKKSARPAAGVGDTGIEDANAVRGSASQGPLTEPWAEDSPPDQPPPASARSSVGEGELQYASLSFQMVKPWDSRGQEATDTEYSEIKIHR
Protein translocase subunit SecA (Escherichia coli (strain K12)), sequence (P10408 whole entry): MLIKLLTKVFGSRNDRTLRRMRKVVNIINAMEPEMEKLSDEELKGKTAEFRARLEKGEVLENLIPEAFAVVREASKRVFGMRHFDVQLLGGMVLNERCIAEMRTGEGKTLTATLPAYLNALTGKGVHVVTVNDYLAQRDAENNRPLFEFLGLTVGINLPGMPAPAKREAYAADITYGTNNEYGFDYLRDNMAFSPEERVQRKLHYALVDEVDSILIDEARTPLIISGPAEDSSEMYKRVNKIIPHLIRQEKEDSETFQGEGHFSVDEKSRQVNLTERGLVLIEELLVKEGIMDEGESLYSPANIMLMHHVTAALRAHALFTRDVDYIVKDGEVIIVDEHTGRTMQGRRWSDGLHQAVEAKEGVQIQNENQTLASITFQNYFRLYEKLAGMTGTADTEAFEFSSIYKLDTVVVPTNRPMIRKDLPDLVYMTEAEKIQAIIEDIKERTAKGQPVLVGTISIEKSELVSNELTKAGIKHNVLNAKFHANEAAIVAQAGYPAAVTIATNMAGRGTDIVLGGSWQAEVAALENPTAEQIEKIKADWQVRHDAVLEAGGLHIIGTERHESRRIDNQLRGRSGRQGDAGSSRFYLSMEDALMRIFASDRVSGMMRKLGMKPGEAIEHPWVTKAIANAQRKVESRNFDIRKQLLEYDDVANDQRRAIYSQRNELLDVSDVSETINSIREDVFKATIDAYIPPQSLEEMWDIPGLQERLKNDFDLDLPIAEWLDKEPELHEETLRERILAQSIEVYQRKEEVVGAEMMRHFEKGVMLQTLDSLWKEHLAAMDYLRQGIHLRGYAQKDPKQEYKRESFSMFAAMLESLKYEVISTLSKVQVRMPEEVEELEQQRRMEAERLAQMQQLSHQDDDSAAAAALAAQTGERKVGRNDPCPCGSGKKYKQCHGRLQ
Chromo domain-containing protein 1 (Saccharomyces cerevisiae (strain ATCC 204508 / S288c) (Baker's yeast)), sequence (P32657 whole entry, the tested form may be a part): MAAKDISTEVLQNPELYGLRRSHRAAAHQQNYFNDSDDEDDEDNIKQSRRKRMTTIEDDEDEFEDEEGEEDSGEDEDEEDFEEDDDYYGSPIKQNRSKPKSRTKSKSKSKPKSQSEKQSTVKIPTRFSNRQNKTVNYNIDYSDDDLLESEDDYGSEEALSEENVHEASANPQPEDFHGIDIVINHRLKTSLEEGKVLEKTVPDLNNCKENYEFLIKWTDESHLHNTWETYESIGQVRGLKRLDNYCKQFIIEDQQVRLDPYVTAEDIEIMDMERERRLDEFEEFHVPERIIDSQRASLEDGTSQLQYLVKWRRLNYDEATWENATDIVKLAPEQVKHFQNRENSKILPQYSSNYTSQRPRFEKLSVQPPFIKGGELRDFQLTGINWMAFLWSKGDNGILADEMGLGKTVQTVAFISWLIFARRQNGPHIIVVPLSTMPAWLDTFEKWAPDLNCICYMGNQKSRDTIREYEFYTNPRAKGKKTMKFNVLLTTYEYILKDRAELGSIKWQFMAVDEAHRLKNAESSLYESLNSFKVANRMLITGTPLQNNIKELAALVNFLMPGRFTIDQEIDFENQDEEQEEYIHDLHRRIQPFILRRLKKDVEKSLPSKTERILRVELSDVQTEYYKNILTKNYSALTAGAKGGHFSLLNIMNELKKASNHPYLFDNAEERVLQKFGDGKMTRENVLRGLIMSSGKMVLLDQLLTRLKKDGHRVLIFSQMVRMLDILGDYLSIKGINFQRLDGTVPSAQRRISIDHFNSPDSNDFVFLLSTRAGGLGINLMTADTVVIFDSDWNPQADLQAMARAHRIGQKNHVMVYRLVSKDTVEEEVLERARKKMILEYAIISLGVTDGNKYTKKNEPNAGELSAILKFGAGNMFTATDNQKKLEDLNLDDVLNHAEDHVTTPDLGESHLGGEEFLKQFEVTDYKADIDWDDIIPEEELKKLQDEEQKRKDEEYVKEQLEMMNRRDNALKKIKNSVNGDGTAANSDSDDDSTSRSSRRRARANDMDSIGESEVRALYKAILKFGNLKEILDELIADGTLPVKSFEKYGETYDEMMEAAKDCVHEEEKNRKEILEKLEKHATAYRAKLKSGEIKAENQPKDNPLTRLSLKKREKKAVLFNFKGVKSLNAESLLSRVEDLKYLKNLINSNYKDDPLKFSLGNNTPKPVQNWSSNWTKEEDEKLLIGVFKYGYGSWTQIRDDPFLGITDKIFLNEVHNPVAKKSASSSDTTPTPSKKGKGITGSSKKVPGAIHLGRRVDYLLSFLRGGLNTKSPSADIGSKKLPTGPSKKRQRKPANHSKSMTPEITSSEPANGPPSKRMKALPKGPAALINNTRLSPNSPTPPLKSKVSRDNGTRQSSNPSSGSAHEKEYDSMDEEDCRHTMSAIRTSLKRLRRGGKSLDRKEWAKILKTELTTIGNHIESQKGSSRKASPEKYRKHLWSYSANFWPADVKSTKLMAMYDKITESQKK

Take `Cc1noc(C)c1CN1CC[C@H]2OCC[C@@]2(C(=O)N2CCCO2)C1`: the Percent Effect was -4.42% in experiment [1]; 6.49% in experiment [2]; 6.12% in experiment [3]; -7.21% in [4]; -3.6% in the experiment on Trypanosoma cruzi; 3.24% in experiment [5]. Further, the Percent Effect is 16.5% in experiment [6]; -11.1% in the experiment filed under Homo sapiens; -3.97% in experiment [7]; 11.1% in experiment [8]; 10.3% in experiment [9]; 3.94% in [10].

`Cn1cc(CN2C[C@@H]3[C@@H](C2)OCC(=O)N3Cc2ccncc2)cn1`: the Percent Effect in experiment [1] is -5.79%; in experiment [2] it was 3.9%; in [3], 4.5%; in [4], -1.61%; in the experiment with Trypanosoma cruzi, 1.07%; in [5] it was 0.81%. Besides, the Percent Effect is 15.8% in [6]; 8.18% in the experiment listed under Homo sapiens; 1.35% in experiment [7]; -0.526% in [8]; 17.9% in experiment [9]; 0.0412% in experiment [10].

With `COc1ccc(C(=O)C2CCCN(Cc3ccncc3)C2)c(OC)c1` (stereo not given), the Percent Effect in experiment [1] was -6.33%; in experiment [2], 5.41%; in [3], -0.276%; in experiment [4] it was 12.6%; in the experiment with Trypanosoma cruzi, 5.33%; in experiment [5], 15%. Also, the Percent Effect in experiment [6] stood at 5.31%; in the experiment listed under Homo sapiens it was 10.7%; in [7] it was 11%; in [8] it was 5.85%; in experiment [9] it was 12.2%; in [10], 83.7%.

`COc1cccc([C@@H]2CCN(Cc3ccc4ccccc4n3)C[C@H]2O)c1`: the Percent Effect in experiment [1] is -6.38%; in experiment [2] it was 5.41%; in experiment [3], -2.79%; in experiment [4] it was 14.7%; in the experiment with Trypanosoma cruzi, 4.56%; in experiment [5] it was 18.5%. Further, the Percent Effect in experiment [6] is 9.76%; in the experiment listed under Homo sapiens, 1.68%; in experiment [7], -2.3%; in experiment [8] it was 7.98%; in experiment [9] it was 19.5%; in experiment [10] it was -2.92%.

With `Cc1cccc(CN2C(=O)C[C@H]3[C@@H]2CCN3Cc2ccccn2)n1`, the Percent Effect in experiment [1] was 0.959%; in [2], 22.1%; in experiment [3] it was 3.98%; in experiment [4] it was -1.08%; in the experiment with Trypanosoma cruzi it was -1.13%; in experiment [5] it was -1.83%. Moreover, the Percent Effect was 12.8% in experiment [6]; -7.67% in the experiment filed under Homo sapiens; -19.3% in [7]; -0.966% in [8]; 20% in [9]; -6.04% in [10].
